# FMDV inh: High Throughput Screening for Foot and Mouth Disease Virus Antivirals; 410,000 compounds, 1.2% hits; Potency, µM (series often up to 57.9 µM), usual class: inhibitors; AID 1159524, 2015; FMDV antiviral cell-based qHTS; calls by dose curve; tested in HEK293T cells; also: read-out not given here; nearly all actives have a fitted effect of over 45% in size
# FBPA Giardia inh: qHTS Assay for Inhibitors of Fructose-1,6-bisphosphate Aldolase from Giardia Lamblia; A8B2U2; purified Giardia FBPA; Potency, µM (highest dose often 59.6 µM), hits mostly inhibitors; 290,000 compounds, 0.71% hits; AID 2451, 2010; active = well fitted inhibition curve with a large enough effect; inconclusive = small, poorly fitted or top-dose-only effect, or effect the other way; also: nearly all actives have a fitted effect of over 55% in size
# Target sequence (A8B2U2 whole entry, looked up): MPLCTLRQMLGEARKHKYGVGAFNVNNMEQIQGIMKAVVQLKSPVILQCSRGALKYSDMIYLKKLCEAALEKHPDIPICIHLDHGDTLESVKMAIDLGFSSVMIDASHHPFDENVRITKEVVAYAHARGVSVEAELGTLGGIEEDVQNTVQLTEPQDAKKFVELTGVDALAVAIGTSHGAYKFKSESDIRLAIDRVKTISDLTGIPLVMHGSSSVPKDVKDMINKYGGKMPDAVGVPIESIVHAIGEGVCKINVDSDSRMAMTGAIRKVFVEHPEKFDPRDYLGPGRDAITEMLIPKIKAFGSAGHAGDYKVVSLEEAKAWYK
#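 40 nM FBPA preincubated 10 min at RT with compound (up to 57.5 uM final), then substrate plus GAPDH/TPI/NAD/arsenate coupling and diaphorase/resazurin added. Fluorescence read after 20 min at RT, 525/598 nm.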
# Vaccinia Venus: qHTS for Stage-Specific Inhibitors of Vaccinia Orthopoxvirus: Venus Reporter Primary qHTS; Vaccinia virus Venus reporter expression, fluorescence; Potency, µM (top dose mostly 36.5 µM), most hits filed as inhibitors; 330,000 compounds, 0.46% hits; AID 720580, 2013; calls by dose curve; tested in A549 cells; also: nearly all actives have a fitted effect of over 30% in size
# VACV mCherry inh: qHTS for Stage-Specific Inhibitors of Vaccinia Orthopoxvirus: mCherry Reporter Primary qHTS; Vaccinia virus mCherry reporter infection, fluorescence; Potency, µM (top dose mostly 36.5 µM), most hits filed as inhibitors; 310,000 compounds, 0.63% hits; calls by dose curve; tested in A549 cells; also: nearly all actives have a fitted effect of over 35% in size
# A number is an active result; 0 = inactive; ? = inconclusive; - = no result given. Most compounds without a hit are left out; they make up all but 2.2% or so of the library.
SMILES,FMDV inh,FBPA Giardia inh,Vaccinia Venus,VACV mCherry inh
CCc1ccc(S(=O)(=O)Nc2cc(SCC(=O)O)c(O)c3ccccc23)cc1,?,4.5µM,-,-
FC(F)(F)C(F)(F)C(F)(F)c1nc2ccccc2[nH]1,-,-,0,0
Cc1nc(Sc2ccc(Br)cc2)c(C#N)c(C)c1[N+](=O)[O-],20µM,0,0,0
CC(C)C[C@H](NC(=O)[C@H](CC(C)C)NC(=O)[C@H](CCC(N)=O)NC(=O)[C@H](CO)NC(=O)[C@@H]1CCCN1C(=O)[C@H](CO)NC(=O)[C@H](CO)NC(=O)[C@@H](NC(=O)[C@H](Cc1cnc[nH]1)NC(=O)[C@H](CCC(=O)O)NC(=O)[C@H](Cc1ccc(O)cc1)NC(=O)[C@H](CCCCN)NC(=O)[C@H](CCC(N)=O)NC(=O)[C@H](Cc1ccc(O)cc1)NC(=O)[C@H](CC(=O)O)NC(=O)[C@@H](NC(=O)[C@@H]1CCCN1C(=O)[C@H](CC(=O)O)NC(=O)[C@H](CC(N)=O)NC(=O)[C@H](CC(=O)O)NC(=O)CNC(=O)[C@H](CC(=O)O)NC(=O)[C@@H]1CCCN1C(=O)[C@H](CCC(N)=O)NC(=O)[C@H](Cc1ccc(O)cc1)NC(=O)[C@H](C)NC(=O)[C@H](Cc1c[nH]c2ccccc12)NC(=O)[C@H](Cc1ccccc1)NC(=O)[C@@H](NC(=O)[C@@H](N)CO)[C@@H](C)O)[C@@H](C)O)[C@@H](C)O)C(=O)N[C@@H](C)C(=O)N1CCC[C@H]1C(=O)NCC(=O)N[C@@H](CC(=O)O)C(=O)N[C@@H](Cc1ccc(O)cc1)C(=O)O,-,0,-,-
CC(=O)c1ccc(N2CCN(c3ncnc4c3c(-c3ccccc3)cn4-c3ccc(Cl)cc3)CC2)cc1,0,-,0,0
Cn1cnc([N+](=O)[O-])c1Oc1cccc2ccccc12,28.2µM,0,?,0
O=C(OCn1ncc(Br)c(Br)c1=O)c1ccc(F)cc1,14.1µM,0,10µM,11.2µM
CCN1C(=O)C(=Cc2ccc(C)s2)C(=O)N(CC)C1=S,39.8µM,0,0,0
Cc1nc2ccccc2n1/N=C/c1ccc([N+](=O)[O-])s1,?,0,0,0
CC[C@H](C)[C@H](NC(=O)[C@H](CCC(=O)O)NC(=O)[C@H](CC(N)=O)NC(=O)[C@@H](N)[C@@H](C)O)C(=O)N[C@H](C(=O)N[C@@H](CCC(=O)O)C(=O)N[C@@H](CCC(=O)O)C(=O)N[C@@H](CCC(N)=O)C(=O)N[C@@H](Cc1ccc(O)cc1)C(=O)N[C@H](C(=O)N1CCC[C@H]1C(=O)N[C@@H](CCC(N)=O)C(=O)N[C@@H](CO)C(=O)N[C@@H](CC(C)C)C(=O)N[C@@H](C)C(=O)N[C@H](C(=O)N[C@@H](CC(C)C)C(=O)N[C@@H](CCC(=O)O)C(=O)N[C@@H](CO)C(=O)N[C@H](C(=O)N[C@@H](Cc1ccccc1)C(=O)N[C@@H](CCC(N)=O)C(=O)N[C@@H](CCC(=O)O)C(=O)N[C@@H](CC(C)C)C(=O)NCC(=O)N[C@@H](CCCCN)C(=O)N[C@@H](CC(C)C)C(=O)N[C@H](C(=O)NCC(=O)N1CCC[C@H]1C(=O)N[C@@H](CC(N)=O)C(=O)N[C@@H](CO)C(=O)N[C@@H](CCC(N)=O)C(=O)O)[C@@H](C)O)C(C)C)[C@@H](C)O)[C@@H](C)O)C(C)C,-,0,-,-
NCCCn1c(C(=O)c2cc(Cl)c(N)c(Cl)c2)c2ccc([N+](=O)[O-])cc2[n+]1[O-],0,-,12.6µM,?
COc1ccccc1C1CN(Cc2cccc(O)c2)Cc2ccccc2O1 (configuration not stated),?,-,0,0
Cc1ccc(-n2cc(CN3CCC(CO)(Cc4cccc(C(F)(F)F)c4)CC3)cn2)cc1,?,0,11µM,?
COc1cc(S(=O)(=O)NCCCN2CCOCC2)ccc1-n1cnnn1,0,?,0,0
COc1cccc(NC(=O)CSc2nnc(-c3cc(C)n(-c4ccccc4)c3C)o2)c1,13µM,0,0,0
Fc1ccc(CN2CCN(c3ncnc4scc(-c5ccc(F)cc5)c34)CC2)cc1,?,0,-,-
Cc1cc(/C=N/n2c(COc3ccccc3)nc3ccccc3c2=O)c(O)c([N+](=O)[O-])c1,0,0,?,28.2µM
COCCn1c(=O)c(-c2ccc(Cl)cc2)nc2cnc(Oc3cccc(Cl)c3)nc21,0,0,-,-
COc1ccc(/C=C/C(=O)c2cc(F)ccc2OC(=O)c2ccccc2OC)cc1OC,8.91µM,0,?,?
COc1ccc(-c2csc3ncnc(N4CCN(Cc5ccccc5)CC4)c23)cc1,22.4µM,0,0,0
Cn1c(=O)c2c(nc(NCCc3ccccc3)n2Cc2ccc(F)cc2)n(C)c1=O,?,0,?,?
Cc1cc(Cl)ccc1-n1c(CCC(=O)O)ccc1-c1cccs1,0,-,0,0
COc1ccc(OC)c(CN2CCOc3ccc(CN4CCC(O)(c5cccnc5)CC4)cc3C2)c1,0,-,0,0
CC(C)(O)C#Cc1ccc(CN2CCc3nnc(CNC(=O)c4cccc(F)c4)n3CC2)cc1,0,-,0,0
O=C(NCCc1nnc2n1CCN(Cc1c(F)cccc1F)CC2)c1ccc(F)cc1,0,-,0,0
SMILES,FMDV inh,FBPA Giardia inh,Vaccinia Venus,VACV mCherry inh
COc1ccc(N2CCN(C(=O)CCCN3C(=O)c4cccc5cccc(c45)C3=O)CC2)cc1,?,0,-,-
COc1cc(/C=C2\C(=O)ON=C2c2ccc(Cl)cc2)ccc1O,25µM,-,0,0
C=CC(=O)N1C/C(=C/c2ccc(Cl)cc2)C(=O)/C(=C\c2ccc(Cl)cc2)C1,8.9µM,-,5.6µM,2.8µM
O=C(N/N=C/c1ccccn1)c1ccccc1,0,0,0,?
Nc1ncnc2c1ncn2[C@@H]1O[C@H](CO)[C@@H](O)[C@@H]1O,0,-,0,?
O=C1C(c2[nH]c3ccc(S(=O)(=O)O)cc3c2O)=Nc2ccc(S(=O)(=O)O)cc21,-,17.7µM,0,0
O=C(NCC1(N2CCOCC2)CCCC1)c1cnn(-c2ncc3c(n2)-c2ccccc2CC3)c1C1CC1,0,-,0,0
CCOc1cccc(C2C=C(c3ccc4c(c3)OCO4)NC(c3ccccc3F)N2)c1O (configuration not stated),-,-,0,0
Nc1ncnc2c(C3OC(CO)C(O)C3O)scc12 (configuration not stated),0,-,0.355µM,?
C=C1C(=O)C=C2CN(C(=O)c3ccccc3)[C@@](Cc3ccc(OC)cc3)(C(=O)OC)[C@@H]12,-,0,-,-
COCCn1c(C)cc(C(=O)COc2ccc(C)nc2[N+](=O)[O-])c1C,3.5µM,0,-,-
CCC(=O)NCCCC[C@H](NC(=O)OCc1ccccc1)C(=O)Nc1ccc2c(C)cc(=O)oc2c1,-,0,-,-
CCOc1cc(/C=N\Nc2ncc(F)c(N3CCOCC3)n2)ccc1Oc1nc(Cl)ncc1F,15.8µM,0,0,0
CC(=O)Nc1ccccc1C,0,-,0,0
CCOC(=O)c1c(C)nc2sc3c(=O)n(-c4ccc(C(C)=O)cc4)cnc3c2c1-c1ccc(OC)cc1,0,0,0,-
Cc1ncc2c(c1CNC(=O)c1ccc3c(c1)OCO3)CCN(C(=O)c1cccc(-n3cccn3)c1)C2,0,-,0,0
Cc1ccccc1C(=O)N1CCN(c2ccc(NC(=O)c3cccc(OC(C)C)c3)cc2)CC1,15.8µM,-,0,0
CC(Cc1cccc(C(F)(F)F)c1)NCCCc1ccccc1 (configuration not stated),20µM,-,?,?
COc1cc(/C=N\NC(=O)c2ccc(Cn3nc([N+](=O)[O-])c(Cl)c3C)o2)ccc1O,0,0,17.8µM,-
O=C(COc1ccc(Cl)cc1Cl)NC(=S)Nc1ccc(CN2CCOCC2)cc1,28.2µM,0,0,0
Cc1ccc(NC(=O)c2c(C)nn(-c3ccccc3)c2-n2cccc2)c(Cl)c1,0,-,0,0
COC1=CC(=O)[C@]2(C=C1OC)OC[C@@H]1Oc3c(ccc4c3C=CC(C)(C)O4)C(=O)[C@@H]12,16µM,-,0,?
O=C(O)C1CCCC1,-,-,0,0
CN1CCN(C2=C(NS(=O)(=O)c3cccs3)C(=O)c3ccccc3C2=O)CC1,0,?,10µM,18µM
Cc1ccc(C(=O)C2=C(O)C(=O)N(Cc3cccnc3)C2c2ccc(Cl)cc2)o1 (configuration not stated),16µM,0,0,0
SMILES,FMDV inh,FBPA Giardia inh,Vaccinia Venus,VACV mCherry inh
COc1ccc(-n2c(CNC(=O)c3c(-c4ccccc4)noc3C)nnc2SC)cc1,0,-,0,0
c1ccc(-c2nnc(-c3ccccn3)nc2NC2CCCCC2)cc1,0,?,?,3.55µM
CC1(C(=O)O)COC(c2ccc([N+](=O)[O-])cc2)OC1 (configuration not stated),0,0,-,-
CC1C2(C)OCC(C#N)(C(=N)O2)C1(C#N)C#N (configuration not stated),-,0,-,-
Cc1c(C(=O)Nc2ccc(-c3nnc4n3CCCCC4)cc2)oc2c1ccc1ccccc12,?,0,?,14.1µM
CCOC(=O)c1cnc(-n2nc(C)cc2C)nc1NC1CCCCC1,10µM,0,?,?
CCOc1cccc(C(=O)Nc2ccc(NC(=O)c3cc4ccccc4o3)c(OC)c2)c1,0,0,0,0
Cn1cnc([N+](=O)[O-])c1S(=O)(=O)Oc1ccc(Cl)cc1,20µM,-,0,?
Cc1[nH]n2c(=O)cc(C(C)(C)C)nc2c1-c1ccccc1,0,0,?,10µM
Cc1ncc2c(c1CNC(=O)c1ccccc1F)CCN(C(=O)c1csc(-c3cccs3)n1)C2,0,-,0,0

# Screening data from PubChem BioAssay.
